# Source: PubChem (National Center for Advancing Translational Sciences (NCATS))
# AmpC det inh – AmpC beta-lactamase inhibition, detergent assay. P00811. purified AmpC, nitrocefin hydrolysis with detergent. Potency, µM (doses to about 28.7 µM), for inactives: at the highest dose activity change, negative = inhibition. hit rate 0.09% among 71,000. AID 584; active means well fitted curve in the direction sought with a large enough effect; inconclusive means small, poorly fitted or top-dose-only effect; further: on the % scale 0 is the no-effect control and ±100 the full control effect
# Target sequence (P00811 whole entry, looked up): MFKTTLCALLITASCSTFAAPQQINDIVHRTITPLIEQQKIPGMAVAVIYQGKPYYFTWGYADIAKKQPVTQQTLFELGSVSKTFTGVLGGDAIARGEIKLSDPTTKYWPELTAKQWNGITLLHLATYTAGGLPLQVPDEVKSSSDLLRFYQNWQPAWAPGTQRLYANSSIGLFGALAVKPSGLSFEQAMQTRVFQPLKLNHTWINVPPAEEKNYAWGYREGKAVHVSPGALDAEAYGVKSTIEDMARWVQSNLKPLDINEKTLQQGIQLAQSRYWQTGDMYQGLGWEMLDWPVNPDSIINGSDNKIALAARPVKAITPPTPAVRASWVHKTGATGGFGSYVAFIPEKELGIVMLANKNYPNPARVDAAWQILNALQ
#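 E. coli AmpC (5.3 nM) in 20 mM phosphate pH 7.0 with 0.01% Triton X-100, preincubated 15 min RT with compound; nitrocefin (2 uL of 800 uM stock) hydrolysis followed by 480 nm absorbance every 20 s over 4 min.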
# AmpC nodet inh – inhibitors of E. coli AmpC beta-lactamase without detergent; Potency, µM (top dose mostly 28.7 µM), for inactives: at the highest dose activity change, negative = inhibition; hit rate 1.8% among 71,000; AmpC nitrocefin hydrolysis, absorbance 480 nm, no detergent; P00811; further: % of control where 0% means no effect
#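 Enzyme, pH 7.0 phosphate. Compound titrations were pre-incubated with AmpC for 15 min at room temperature before nitrocefin (stock 800 uM) addition; product formation was recorded at 480 nm every 20 s for 4 min.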
# Prx2 Sm inh – Schistosoma mansoni Prx2 inhibition | AID 448 | hit rate 0.07% among 65,000 | S. mansoni Prx2 activity coupled to TGR/GSH (TGR is thioredoxin glutathione reductase), NADPH fluorescence loss, qHTS | Potency, µM
#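 Coupled assay in which S. mansoni TGR passes NADPH reducing equivalents via glutathione to Prx2, which reduces H2O2. Compounds were preincubated 15 min at room temperature with 25 nM TGR/50 nM Prx2 mix. Kinetic NADPH fluorescence loss (ex 365/em 450 nm) was monitored.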
# LT uptake inh – blocks cellular internalization of anthrax lethal toxin; Cells, anthrax lethal toxin internalization, FRET ratio (460/530); Potency, µM (highest dose often 40 µM), inactives show at the top dose activity change, negative = inhibition, hits mostly inhibitors; hit rate 0.67% among 70,000; further: on the % scale 0 is the no-effect control and ±100 the full control effect; nearly all actives have a fitted effect of over 50% in size
# Numbers without * were called inactive; ? = inconclusive; · = not tested or not shown; + = active, no number; [ ] = dose if it differs, or a comment. Most compounds without a hit are left out; they make up all but 2.6% or so of the library. Unless noted, the call rests on the fitted dose curve. Potency means the concentration at half of the fitted maximal effect.
SMILES,AmpC det inh,AmpC nodet inh,Prx2 Sm inh,LT uptake inh
O=C(CSc1nc2c(cnn2-c2ccccc2)c(=O)[nH]1)c1ccc(Cl)cc1,-1%,7.9µM*,>57,2%
OC(c1ccc(Cl)cc1)(c1ccc(Cl)cc1)C(Cl)(Cl)Cl,9%,-13%,·,?
COc1ccc(S(=O)(=O)Cc2ccc(C(=O)NC3CC3)o2)cc1,4%,0%,>57,9%
CC(C)[C@@H]1O[C@H](/C=C\c2ccccc2)OCC1(C)C,-3%[5.75 µM],8%[5.75 µM],>57,3%[8 µM]
COc1cc(OC)c(C2CC(=O)N3CN(C)CSC3=C2C#N)cc1OC (configuration not stated),9%,4µM*[single pt active],>57,-23%
Oc1cccc(Cl)c1,8%,2%,·,·
COc1ccccc1CNC(=O)c1cc2c(=O)n(C)c3ccccc3c2n1C,11%,4µM*[single pt active],>57,3%
COc1ccc(C2CC(c3cccc(C)c3)n3nc(N)nc3N2)cc1 (configuration not stated),11%,4µM*[single pt active],>57,-3%
C[C@@H]1O[C@@H](OC[C@@H]2O[C@@H](Oc3c(-c4ccc(O)c(O)c4)oc4cc(O)cc(O)c4c3=O)[C@H](O)[C@H](O)[C@@H]2O)[C@H](O)[C@H](O)[C@@H]1O,0%,1%,>57,-19%
CO[C@]1(NC(=O)C2SC(=C(C(N)=O)C(=O)O)S2)C(=O)N2C(C(=O)O)=C(CSc3nnnn3C)CS[C@H]21 (some centres not stated),2µM*,?,>57,0.5µM*
CN1C[C@H](C(=O)N[C@@]2(C)O[C@@]3(O)[C@H]4CCCN4C(=O)[C@@H](Cc4ccccc4)N3C2=O)C=C2c3cccc4[nH]cc(c34)C[C@@H]21,-4%[5.75 µM],22%[5.75 µM],>11,-3%[8 µM]
Cn1c(C(=O)NCc2cccs2)cc2c(=O)n(C)c3ccccc3c21,9%,4µM*[single pt active],>57,-7%
CCCC(=O)N1CCN(c2ccc(NC(=O)c3cc4ccccc4o3)cc2Cl)CC1,-2%,50%,>57,6.3µM*
COc1ccccc1C(=O)n1nc(-c2cccnc2)nc1N,13%,4µM*[single pt active],>57,28%
[N-]=[N+]=CC(=O)CC[C@H](N)C(=O)O,-1%[5.75 µM],0%[5.75 µM],>57,-10%[8 µM]
COc1ccc(OC)c2c(=S)c3ccccc3[nH]c12,3%,-20%,>57,?
CCOc1ccc2[nH]c(C)cc(=O)c2c1,14%,4µM*[single pt active],>57,-11%
COc1ccccc1CNC(=O)c1cc2sccc2n1C,-1%,16%,>57,?
Cn1c(C(=O)Nc2ccc3c(c2)OCO3)cc2c(=O)n(C)c3ccccc3c21,6%,4µM*[single pt active],>57,?
O=C(NCCN1CCc2ccccc2C1)Nc1ccc(F)cc1,5%,4µM*[single pt active],>57,?
O=C1Nc2ccccc2OC1CC(=O)N1CCOCC1 (configuration not stated),14%,3.2µM*[single pt active],>57,-5%
O=C1Nc2ccccc2SC(c2ccccc2)C1O (configuration not stated),-6%,13µM*[single pt active],>57,-17%
O=C(COC(=O)C1CCN(S(=O)(=O)c2cccs2)CC1)c1cc2ccccc2o1,-2%,10µM*,>57,-8%
CC(NC(=O)c1cc(-c2ccc(O)cc2)on1)c1ccccc1 (configuration not stated),4%,0%,>57,-13%
O=C(Nc1ccc(N2CCN(C(=O)c3ccco3)CC2)c(Cl)c1)c1cc2ccccc2o1,-4%,18%,>57,?
SMILES,AmpC det inh,AmpC nodet inh,Prx2 Sm inh,LT uptake inh
COc1cccc(-c2nc(CS(=O)CC(=O)NC3CCCC3)c(C)o2)c1 (configuration not stated),8%,4µM*[single pt active],>57,4%
CNCCCCOc1ccccc1Cc1ccccc1,2%,55%,>57,32µM*
Cn1c(C(=O)N2CCN(c3ccccn3)CC2)cc2c(=O)n(C)c3ccccc3c21,14%,4µM*[single pt active],>57,14%
Cc1cccc(NS(=O)(=O)c2ccc(C)c(C(=O)OCC(=O)Nc3cc(C)on3)c2)c1,-6%,10µM*,>57,?
CC1Cc2ccccc2N1C(=O)CSc1nnc(NC(=O)Cc2cccs2)s1 (configuration not stated),8%,13µM*[single pt active],>57,?
COC(=O)c1nc2n(n1)C(c1cccc(Cl)c1)C1=C(CCCC1=O)N2 (configuration not stated),11%,4µM*[single pt active],>57,-4%
CCCCSc1nc2c(cc1C#N)CCC2,-4%,-6%,>57,-13%
COc1ccc(S(=O)(=O)Cc2ccc(C(=O)NC3CCCC3)o2)cc1,15%,4µM*[single pt active],>57,-9%
CC1CC(C)CN(CCCNC(=O)CC2Oc3ccccc3NC2=O)C1 (configuration not stated),11%,4µM*[single pt active],>57,-9%
CN(C)c1ccc(/C=N\NC(=O)c2cnc3ccccc3c2)cc1,-3%[5.75 µM],3%[5.75 µM],>57,-18%[8 µM]
O=c1cc(-c2ccc(O)c(O)c2)oc2cc(O[C@@H]3O[C@@H](CO)[C@@H](O)[C@@H](O)[C@H]3O)cc(O)c12,-1%,-10%,>26,?
CCOP(=S)(OCC)Oc1ccc([N+](=O)[O-])cc1,8%,-4%,·,-9%
CN(c1nnc(N)s1)C1CCCCC1,21%,4µM*[single pt active],>57,-2%
CCCN1CC[C@@H]2c3cc(O)ccc3CC[C@H]21,-2%,5%,>57,6%
O=C(COC(=O)C1CCN(S(=O)(=O)c2cccs2)CC1)c1ccc2c(c1)OCCO2,-3%,-17%,>57,0%
O=C(NCCC1=CCCCC1)C1CCCN(S(=O)(=O)c2cccnc2)C1 (configuration not stated),12%,2.5µM*[single pt active],>57,-14%
O=C(NCCC1=CCCCC1)C1CCCN(S(=O)(=O)c2cccc3cccnc23)C1 (configuration not stated),0%,63%,>57,-27%
C/C=C/C=O,3%,11%,·,-11%
O=C(Nc1ccc2c(c1)OCCO2)C1CCCN(S(=O)(=O)c2cccnc2)C1 (configuration not stated),12%,4µM*[single pt active],>57,?
O=C(O)CC1Sc2ccccc2NC1=O (configuration not stated),-1%,-6%,>57,-7%
O=C(c1ccccc1C(=O)N1CCN(c2ccccc2F)CC1)N1CCN(c2ccccc2F)CC1,-1%,129%,·,-14%
CCOC(=O)c1cc2sccc2n1CC(=O)N1c2ccccc2CC1C (configuration not stated),0%,16µM*[single pt active],>57,10%
CCC(=O)N1CCN(c2ccc(NC(=O)c3cc4ccccc4o3)cc2Cl)CC1,-5%,109%,>57,10µM*
CC1CCN(CCCNC(=O)c2cc3c(=O)n(C)c4ccccc4c3n2C)CC1,12%,20%,>57,6.3µM*
COc1ccc(-n2c(Cc3cc(=O)[nH]c(=O)[nH]3)nnc2SCc2ccccc2)cc1,10%,4µM*[single pt active],>57,3%
